Results as given in the supplement of paper PMC11417369.
The full ranking holds about 25,000 sequences; the median of “ln(normalized median fluorescence intensity)” is about 6.7, and the highest 2% start at about 10. The sample holds the highest values, similar sequences and a random draw of the others, so the mix is not that of the screen.

Tested on: PfHDP1 homeodomain (GST-tagged)
Test: gcPBM binding intensity (ln(normalized median fluorescence intensity)); higher = stronger DNA binding
How it was run: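 Each value is the highest Masliner-normalised natural-log median intensity across replicate spots of either orientation of a probe. The probes were primer-extended double-stranded 36-bp intergenic genomic sequences on an Agilent 4 × 180k array, alongside negative controls, exposed for 1 h to GST-tagged P. falciparum DNA-binding domains expressed in E. coli. Bound protein was picked up with Alexa488 anti-GST antibody and scanned at 488 nm.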

Sequence	gcPBM binding intensity (ln)
ATATTGATACATCCAATACACACTACATATAATGAT [CACACA_site1874]	6.82
TATAAAAATGTGCACACACACACATATTTATATTTA [CACACA_site6826]	10.1
ATTGTATCTGTATATGCACACAATATCTGTACTTCT [CACACA_site5445]	10.1
TATATATATATATATATATATATGTATGTGCATTTA [TGCATGCA_negctrl_site53]	11.2
AAAAATTAAATAAATTTACACACTAATAATTACATA [CACACA_site8260]	6.3
AATTAACAAAGACACACACACACACGCACAAAAAAA [CACACA_site6388]	7.33
ATATATATATTTATAGTGCATTTATATTAAAATATC [GTGCAC_site9818]	8.5
GATGATTCAATTTATGCACACTAAAAATTAATTATA [CACACA_site4308]	10.1
ATTTATTTCTTGTTAGTGCACTTTCTTTGGTAAAAT	10.9
ATATTTTTATATAATGAACACACATATTATATCATT [CACACA_site8446]	6.22
ATGTATGTGTATATATGTACATAATATATATCTTTT [XGTACX_site8666]	6.6
TCTATTATCCTTTGCACACAAAATAAATGAAAAAAT [CACACA_site3029]	9.75
AAAAATAATGCACATATATATAATATGTATATGTAT [CACACA_negctrl_site443]	11.1
ATATAGATGCATAATACACACATCAGATAATTAACC [CACACA_site6871]	6.96
TATATCAAAATACATACACACATTTGTATTTACATT [CACACA_site5485]	6.58
ATATATATTTATATATATATATATATATATATGTAT [GTGCAC_negctrl_site220]	7.92
AACATATAAAAATGTGCACACACACCCATATATATA [CACACA_site1525]	10.7
TAGTTGCACATGTATACACACAAAAAATATTTTATG [CACACA_site475]	10.4
AAAAAAAATTAATTAGTGCAAAATATATACAAAATA [GTGCAC_site9762]	10.4
AAAAAAGATAATTATGCACACACACCCACCCACCCA [CACACA_site8825]	9.38
CATATAGTAATATATACACACACTTGTCTTGTAAAA [CACACA_site8238]	6.54

Sequence	gcPBM binding intensity (ln)
ATTTATATAAAGAATGTACACACAGAAATGCACCCA [CACACA_site8715]	10.7
ATATCGTTATTTTTATGTACTAAAATATTTAATTAT [XGTACX_site3516]	7.03
ATAAAAAAATAAAACACACACATATAGATTATAGAT [CACACA_site7343]	7
AATAATGTATAATGATGTACAAAAAAGGAAGACATA [XGTACX_site2474]	7.43
TAATATAATCTGAGTGCACACAAATAAATAAACATA [CACACA_site8032]	11.2
CTTTGTAGTATATTAACACACAACTGTTTATAATAT [CACACA_site6038]	6.53
TATTTATTTTTTTGCACACATATTTTACATTTTAAT [CACACA_site3181]	10.8
TGTATAATATTTGGTGCACACAAATTAACAACTGTT [CACACA_site9245]	10.6
ATATACACATATACATGTACAAATATATATACACAT [XGTACX_site2986]	6.9
ACATTCTGATGGTGATTATTAATTATTACAAAAATT [CACACA_negctrl_site283]	6.01
ATATGGATTATACATACATGCATACATACATACATA [TGCATGCA_site475]	6.58
TATAAATAAAAATATACACACTGTATTATTGTAATA [CACACA_site7721]	6.24
GTGGACGAAATAGTTGTAAATTTATGTGCAAACCTC [XGTACX_negctrl_site564]	11.2
TCATTGAAAATTGTTGCACACATAATAATTAAATAT [CACACA_site8554]	9.46
TTTTCAATATATATTTGTACTTTATTTTATGATATT [GTGCAC_negctrl_site732]	6.71
CGAAATAAATCTTATGCACACAAATAATTAATTAAA [CACACA_site8491]	10.5
TATATATATTTCCAGTGTACTTATTTTTTAATCAAT [XGTACX_site8220]	6.7
AATATTTTATTTTGGGTGCAAAAGAATATTATTTCA	9.49
AAATAAAAATTAAAAAAATAGAAACGAATTGAATGC [TGCATGCA_negctrl_site365]	6.69
TAAAATAATTTATGCATACACACATATATATATATA [CACACA_site4021]	9.28
AAAAAAAAAAAAAAGAGTACACAGACGTTCAAAGGT [XGTACX_site7566]	6.85

Sequence	gcPBM binding intensity (ln)
AAAATGAAGAAGTGCACACATATATATATTTATATA [CACACA_site507]	9.11
TATTTACATTTATGTGCACACATTCCATTTGAAAGT [CACACA_site1954]	11
CATATAGTATAAATTTGTACATAAATATATATATAT [XGTACX_site7477]	8.91
TTATTTTATTTTTGTGCACACTGATAAATTGAAAAG [CACACA_site2949]	11.2
TTTGTATTACGTTTGTGTACATATACAATGTGTTTT [XGTACX_site7708]	6.38
TAAATAATAATAAATGTGCACAGGTATTAACAAAAA [GTGCAC_site9988]	10.6
TATATATATATCAAGTGTACTTGTGTTTGTAATATT [XGTACX_site8854]	8.6
AATATTTTAATGCACACACACAAAAAAAAAAAAAAA [CACACA_site7374]	10.7
TATAAAAATGTGTATGTACACACTTTATTTTTAATA [CACACA_site2532]	6.38
TTTATATTAATTGATGTGCACTGAAATATTTGTCCA [GTGCAC_site9655]	9.08
TTTTTTTTTTTTTGCACACACCATATTTATAGAAAT [CACACA_site5772]	9.04
AAAAAATTAGATTATGCACACACACTAATAAATAAT [CACACA_site8604]	9.67
TATCATATATAAAGAGGTACGTAAGAATAGAAAATT [XGTACX_site798]	7.27
ATCATCCAAGATCTTACACACATATTAAATAAATAA [CACACA_site1473]	6.66
TATTCTTACACGTTTGCACACTAAAATATATATATA [CACACA_site435]	9.97
ATATTCTAAATAAAGGGTACACAAAAATAATTAAAG [XGTACX_site5529]	6.9
AGCTCTTGTCATTTTGCACACACACCCGTATAGGTT [CACACA_site3056]	10.3
ACATTAACATTGTTGGTGCAAAATTAATATGTTTTT [GTGCAC_site9673]	10.7
AATGAATCCTTATATACACACATTATTATATTATAT [CACACA_site3108]	7.23
